For one assay, the system named is TTR (gene 7276). Briefly: CCTE_GLTED_hTTR_0.125uM: CCTE's human Transthyretin (hTTR) Inhibition Assay, with 0.125uM TTR, Great Lakes Toxicology and Ecology Division (GLTED) Lab (AID 2284431).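 Also: hits lower the fluorescence signal relative to DMSO baseline.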 Summed up:
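TTR at 0.125uM incubated 2 h with test chemical; displacement of bound ANSA read by fluorescence (ex 380, em 475). Activity is signal loss versus DMSO baseline.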

Assay [1] is described as follows: Tanguay_ZF_120hpf_EDEM: Oregon State University Tanguay Lab 120 Hour Post-fertilization zebrafish Assay for Edema Malformation (AID 2284400). In outline: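 Dechorionated Tropical 5D wild-type embryos, one per well, statically exposed from 6 to 120 hpf at 28C in 0.64% DMSO. Edema scored present/absent by brightfield microscopy at 120 hpf; dead embryos not scored; fit versus DMSO.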

A short description of assay [2]: Tanguay_ZF_120hpf_MUSC: Oregon State University Tanguay Lab 120 Hour Post-fertilization zebrafish Assay for Muscle Malformation (AID 2284401). In outline: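 Dechorionated Tropical 5D wild-type zebrafish embryos exposed statically from 6 to 120 hpf at 28C, one per well, in 0.64% DMSO. Muscle malformation scored present/absent by brightfield microscopy at 120 hpf, fitted against DMSO.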

Assay [3] in a line: Tanguay_ZF_120hpf_BRN: Oregon State University Tanguay Lab 120 Hour Post-fertilization zebrafish Assay for Brain Region Malformation (AID 2284402). In outline: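 Dechorionated wild-type Tropical 5D zebrafish embryos exposed statically from 6 to 120 hpf at 28C, one per well, 0.64% DMSO final. Brain malformation scored at 120 hpf by brightfield as present/absent; dead embryos not scored.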

Assay [4] in a line: Tanguay_ZF_120hpf_TCHR: Oregon State University Tanguay Lab 120 Hour Post-fertilization zebrafish Assay for Touch Responsive (AID 2284403). In outline:
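Dechorionated Tropical 5D wild-type zebrafish embryos, one per well from 6 hpf, were statically exposed to 120 hpf at 28 °C (0.64% DMSO). Touch response was scored present/absent at 120 hpf and not scored in dead larvae.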

Assay [5] in a line: Tanguay_ZF_120hpf_ANY: Oregon State University Tanguay Lab 120 Hour Post-fertilization zebrafish Assay for Any Mortality and Malformation (AID 2284404). Summed up: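 Dechorionated Tropical 5D wild-type embryos, one per well from 6 hpf, static exposure in sealed, dark plates at 28C until 120 hpf, 0.64% DMSO final. Brightfield scoring of mortality and malformations as binary presence/absence, pooling 13 morphology endpoints.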

Assay [6] is described as follows: CCTE_Padilla_ZF_Score.Craniofacial: CCTE's 144 Hour Post-fertilization zebrafish Assay Score for Craniofacial Malformation, Padilla Lab (AID 2284405). Summed up: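 Wild-type zebrafish embryos (with chorions), one per well in 10% Hanks', were dosed at 6–8 hpf in sealed plates and kept at 26C. They were rinsed at 5 dpf. At 6 dpf two blinded assessors scored craniofacial malformations by brightfield stereomicroscopy.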

A short description of assay [7]: CCTE_Padilla_ZF_Score.Edema: CCTE's 144 Hour Post-fertilization zebrafish Assay Score for Edema Malformation, Padilla Lab (AID 2284406). In outline:
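Wild-type zebrafish embryos, one per well in Hanks' solution, dosed at 6-8 hpf, sealed and reared at 26C on a 14:10 h cycle; rinsed on 5 dpf. At 6 dpf, blinded assessors scored edema by stereomicroscopy.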

Assay [8] is described as follows: CCTE_Padilla_ZF_Score.Spine: CCTE's 144 Hour Post-fertilization zebrafish Assay Score for Spine Malformation, Padilla Lab (AID 2284407). Summed up: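 Wild-type zebrafish embryos, one per well in Hanks' solution, dosed at 6–8 hpf in sealed plates at 26C, 14:10 h light:dark; rinsed at 5 dpf. Two blinded assessors scored spinal defects by stereomicroscopy at 6 dpf; fitted versus DMSO.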

A short description of assay [9]: CCTE_Padilla_ZF_Score.Swim_bladder: CCTE's 144 Hour Post-fertilization zebrafish Assay Score for Swim Bladder Malformation, Padilla Lab (AID 2284408). Summed up: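 Wild-type zebrafish embryos, one per well in 10% Hanks', dosed at 6–8 hpf, sealed, reared at 26C and rinsed at 5 dpf. Blinded assessors scored uninflated swim bladder by stereomicroscopy at 6 dpf, relative to DMSO.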

The nature of assay [10]: CCTE_Padilla_ZF_Score.Position: CCTE's 144 Hour Post-fertilization zebrafish Assay Score for Position, Padilla Lab (AID 2284409). Summed up: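 Wild-type zebrafish embryos (with chorions) exposed singly from 6–8 hpf in sealed wells of Hanks' solution at 26C, rinsed at 5 dpf. At 6 dpf, blinded assessors scored abnormal water-column position by brightfield stereomicroscopy, relative to DMSO.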

The nature of assay [11]: CCTE_Padilla_ZF_Score.Living: CCTE's 144 Hour Post-fertilization zebrafish Assay Score for Viability, Padilla Lab (AID 2284410).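 Also: larval death at 6 dpf judged by absent heartbeat or coagulation.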 In outline: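 Wild-type zebrafish embryos were exposed singly from 6–8 hpf in sealed wells of Hanks' solution at 26C, then rinsed at 5 dpf. At 6 dpf, blinded assessors scored mortality (no heartbeat or coagulation) by stereomicroscopy, fitted against DMSO.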

The nature of assay [12]: CCTE_Padilla_ZF_Score.General: CCTE's 144 Hour Post-fertilization zebrafish Assay Score for General Malformation, Padilla Lab (AID 2284411). In outline:
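Wild-type zebrafish embryos were plated singly at 6-8 hpf in 10% Hanks' and exposed in sealed wells at 26C until rinsed on 5 dpf. At 6 dpf two blinded assessors scored mortality, hatching and malformations by stereomicroscopy; gain-of-signal versus DMSO.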

Assay [13] is described as follows: CCTE_Padilla_ZF_Score.Tail: CCTE's 144 Hour Post-fertilization zebrafish Assay Score for Tail Malformation, Padilla Lab (AID 2284414). Summed up:
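Wild-type zebrafish embryos, one per well in 200 uL 10% Hanks', dosed at 6-8 hpf, sealed, and kept at 26 C on a 14:10 h light cycle. Chemical was rinsed out at 5 dpf. Blinded brightfield scoring of tail defects followed at 6 dpf.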

A short description of assay [14]: CCTE_Padilla_ZF_Score.Blood_pooling: CCTE's 144 Hour Post-fertilization zebrafish Assay Score for Blood Pooling, Padilla Lab (AID 2284415). Summed up: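 Wild-type outbred zebrafish embryos, one per well in 10% Hanks', exposed from 6–8 hpf in sealed plates at 26C on 14:10 h light:dark, rinsed at 5 dpf. Blinded stereomicroscope scoring of blood pooling at 6 dpf; gain-of-signal versus DMSO.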

Assay [15] can be described thus: CCTE_Padilla_ZF_Score.Any: CCTE's 144 Hour Post-fertilization zebrafish Assay Score for Any Mortality or Malformation, Padilla Lab (AID 2284416). In outline: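 Wild-type zebrafish embryos with chorions, one per well in 10% Hanks' from 6–8 hpf, dosed in sealed plates at 26 C, 14:10 h light:dark; rinsed at 5 dpf; blinded scoring at 6 dpf for death or malformation, versus DMSO.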

The source made the active and inactive calls. The calls were made as follows: active = hit-call score of the fitted dose curve at least 0.9, where 1 is the maximum; inactive = score below 0.9.

For orientation: AC50 means the midpoint of the concentration-response curve, whichever way the signal moves. As for `CCC(C)c1ccc(O)cc1` (stereo unspecified), the AC50 in the assay with TTR (gene 7276) was 4.66 µM (active).
Same read-out and setting: the same measure for `Cc1cc(N=Nc2ccccc2C)ccc1N`: 0.0179 µM (active); for `Nc1cc(Cl)cc(C(=O)O)c1Cl`: 8.24 µM (active).
Same read-out and setting: the same measure for `Brc1ccc(Oc2ccccc2)cc1`: 50 µM (active).
Same read-out and setting: the same measure for `CS(=O)(=O)NC(=O)c1cc(Oc2ccc(C(F)(F)F)cc2Cl)ccc1[N+](=O)[O-]`: 6.19 µM (active); for `c1ccc(N=Nc2ccccc2)cc1`: 28 µM (active).
Take `CCNS(=O)(=O)C(F)(F)C(F)(F)C(F)(F)C(F)(F)C(F)(F)C(F)(F)C(F)(F)C(F)(F)F`: the AC50 in [1] is 62.9 µM (active); in assay [5] it was 62.1 µM (active); in assay [7], 2.86 µM (active); in [9], 3.57 µM (active); in assay [11], 22.2 µM (active); in assay [12], 3.11 µM (active). Also, the half-maximal activity concentration (AC50) is 3.96 µM (active) in assay [15] and 1.05 µM (active) in the assay with TTR (gene 7276). In addition, the molecule was called inactive in [2], in assay [3], in assay [4], in [6], in assay [8] and in assay [10]. Further, the call in [13] and in assay [14] was inactive.
In the case of `Nc1ccc(Oc2ccc(N)cc2)cc1`, in the assay with TTR (gene 7276), the AC50 is 17.7 µM (active).
Turning to `[Cl-].[Cl-].[Hg+2]`, the half-maximal activity concentration (AC50) in the assay with TTR (gene 7276) is 6.05 µM (active).
Same read-out and setting: the same measure for `c1ccc(NNc2ccccc2)cc1`: 33.3 µM (active); for `Nc1ccc(N=Nc2ccccc2)cc1`: 0.593 µM (active).
